BaF3 parental: parental Ba/F3 cell viability inhibition, counter-screen for JAK2V617F inhibitor project, murine pro-B, CellTiter-Glo luminescence; inhibition, % at 5.6 µM; 220,000 compounds, 1.1% hits; CellTiter-Glo ATP luminescence;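 active = inhibition above a per-campaign cutoff, the mean inhibition of all tested compounds plus 3 SD, cut at about 27% in these data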;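 note: 0% = DMSO wells and 100% = JAK Inhibitor I control wells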
APP 5UTR inh: inhibitors of APP translation via 5'UTR reporter, primary screen, APP 5'UTR luciferase, SH-SY5Y cells; SH-SY5Y APP 5'UTR-luciferase reporter, luminescence; inhibition, % at 2 µM; 190,000 compounds, 0.82% hits; AID 1285, 2008;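 active = inhibition above a set limit, derived from the sample mean plus 3 SD, cut at about 45% in these data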
Ba/F3 V617F tox: reduced viability of JAK2V617F-dependent Ba/F3 cells, primary screen, JAK2V617F inhibitor project, cell-based, Ba/F3 EpoR-JAK2V617F, luminescence; 220,000 compounds, 1.1% hits; inhibition, % at 5.6 µM; ATP luminescence;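 active = inhibition above the campaign mean plus 3 SD over all tested compounds, cut at about 24% in these data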;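 note: cytokine-independent growth of Ba/F3 cells driven by EpoR plus mutant JAK2; 0% = DMSO-treated cells and 100% = JAK inhibitor I control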
KLF5 inhibitor: KLF5 expression inhibitors, primary screen, DLD-1 cells, luminescence; DLD-1 KLF5 promoter-luciferase reporter; inhibition, % at 5 µM; 290,000 compounds, 0.23% hits; AID 1700, 2009;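 active = inhibition above a per-plate limit of that plate's mean compound inhibition plus 3 SD, cut at about 60% in these data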;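 note: 0% = DMSO wells and 100% = LY294002 at 200 µM; higher means less KLF5 promoter-driven luciferase light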
IEC-6 tox: cytotoxicity in IEC-6 intestinal epithelial cells, primary screen, cytotoxicity control for KLF5 inhibitor project, cell-based, luminescence; IEC-6 cytotoxicity, luminescence viability; inhibition, % at 5 µM; 290,000 compounds, 0.78% hits;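 note: 0% = plate median of test compound wells and 100% = cytotoxic reference compound wells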
IEC-6 tox confirm: cytotoxic compounds in IEC-6 epithelial cells, confirmation, cytotoxicity control, cell-based, luminescence. shares compounds with IEC-6 tox. IEC-6 rat intestinal epithelial viability. inhibition, % at 5 µM. 1,900 compounds, 63% hits;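 note: 0% = vehicle and 100% = reference cytotoxic drug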
Numbers without * were called inactive; / = not tested or not shown. Only some compounds are listed: those with a hit (about 1.8% of all), similar ones and a draw of the others. Cut-off read from the data, not from the text of the source, unless noted: active = inhibition above about 22%; inactive = the rest.

SMILES	BaF3 parental	APP 5UTR inh	Ba/F3 V617F tox	KLF5 inhibitor	IEC-6 tox	IEC-6 tox confirm
O=S(=O)([N-]c1nc2ccccc2nc1-n1cc[n+](Cc2ccccc2)c1)c1ccccc1	-0.1	/	2.7	-0.2	7.4	/
COc1ccc(NS(=O)(=O)c2cc(N/C(=N\S(=O)(=O)c3ccccc3)c3ccc(F)cc3)ccc2Cl)cc1	60.6*	7.1	63.9*	12.5	38.7*	0.0
COc1ccccc1C(=O)Nc1ccc2c(c1)nc(CCNC(=O)c1ccco1)n2C	/	/	/	28.2	69.3*	53.3*
COc1ccc(S(=O)Cc2ccc(C(=O)N3CCN(c4cccc(C)c4C)CC3)o2)cc1 (stereo not drawn)	/	/	/	24.6	31.9*	37.4*
CC(=O)c1cnc(Nc2nc(C)c3ccc(C)cc3n2)nc1C	0.2	2.1	-2.2	-21.4	-1.2	/
O=C(Nc1ccc(Cl)cc1)Nc1ccon1	/	/	/	-19.3	29.2*	8.9
C/C(=N/NC(=O)c1ccc2c(c1)OCO2)c1ccc(Br)s1	-2.0	-81.5	-0.8	-18.3	-0.8	/
CCCc1cc(C(=O)Nc2cc(Br)ccc2O)no1	13.5	-23.0	1.4	-32.0	-7.0	/
Cc1cc(C)nc(NC(=O)CSc2ncccn2)n1	-0.2	11.6	-2.0	-16.5	3.4	/
Cc1cccc2cc(/C=N/NC(=O)c3ccncc3)c(Cl)nc12	-3.5	/	-1.7	-7.0	8.5	/
COc1cc(NS(=O)(=O)c2ccc(OC)c(C)c2C)c(OC)cc1Cl	50.6*	64.8*	57.2*	53.0	35.3*	52.5*
COc1ccc(NS(=O)(=O)c2ccc3ccccc3c2)c2ncccc12	/	/	/	33.7	60.2*	52.3*
COc1cccc(C(=O)Nc2ccc3c(cc2=O)[C@@H](NC(C)=O)CCc2cc(OC)c(OC)c(OC)c2-3)c1	/	/	/	-5.7	46.3*	38.9*
CCn1c(-c2ccc(N(C)C)cc2)nc2ccccc21	67.8*	-95.6	77.9*	-88.7	30.2*	6.0
CC(=O)Nc1ccc(C(=O)OCCC(C)C)cc1	7.4	-6.2	-0.6	-51.5	25.2*	22.6*
COc1ccccc1C(=O)COC(=O)c1ccc(N(C)C)cc1	0.9	-141.7	-0.5	-71.3	-9.0	/
CCCCn1c(=O)[nH]c(=O)c2c1nc(CN1C(=O)c3ccccc3S1(=O)=O)n2CCC	3.3	-19.4	0.5	-23.7	-6.1	/
COc1ccc(OCC(O)CNC(C)c2ccccc2)cc1 (stereo not drawn)	/	/	/	-11.9	6.9	/
Cc1nc2ccc(NC(=O)c3ccc(Cl)c(S(=O)(=O)N(C)c4ccccc4)c3)cc2s1	0.4	-6.4	-0.5	-20.6	8.6	/
Cc1nc(-c2cc(-c3nc(-c4cc(C(F)(F)F)cc(C(F)(F)F)c4)no3)no2)cs1	-1.4	/	-5.2	-20.4	-0.9	/
C=CCNS(=O)(=O)c1cc(S(=O)(=O)NCC=C)c(OC)cc1OC	2.2	11.6	-3.5	-6.1	-8.6	/
O=C(O)/C=C/c1cn(-c2ccccc2)nc1-c1cc2ccccc2o1	3.9	/	0.0	-25.1	0.5	/
Cc1ccccc1S(=O)(=O)Cc1ccc(C(=O)N2CCN(c3cccc(C)c3C)CC2)o1	4.2	20.4	1.3	4.7	17.5	/
Cc1ccc(Nc2nc(=O)c3cccnc3s2)cc1	6.8	-67.7	0.5	-38.8	37.1*	38.9*
CC(C)C(=O)NC(c1cccs1)c1cc([N+](=O)[O-])c2cccnc2c1O (stereo not drawn)	7.8	-3.2	2.9	-16.6	-1.7	/
SMILES	BaF3 parental	APP 5UTR inh	Ba/F3 V617F tox	KLF5 inhibitor	IEC-6 tox	IEC-6 tox confirm
Cn1cc([N+](=O)[O-])c(C(=O)Nc2nc(-c3ccc(Cl)cc3)cs2)n1	28.3*	95.9*	4.5	2.4	36.6*	56.4*
Cc1cccc(C(=O)NC(C(=O)Nc2nc(-c3ccccn3)cs2)C(C)C)c1 (stereo not drawn)	4.6	-7.0	8.1	26.0	48.9*	42.1*
COc1cc(/C=N\NC(=O)CNC(=O)C2COc3ccccc3O2)ccc1O (stereo not drawn)	6.5	-0.8	0.0	1.8	-1.4	/
COc1cc2nc(=S)n3[nH]c(CCn4nc(C)cc4C)nc3c2cc1OC	7.5	15.8	3.6	10.1	53.3*	8.4
O=C(c1ccccc1-c1ccccc1)N1CCN(c2ccccn2)CC1	55.0*	46.5*	75.0*	34.7	33.5*	38.6*
CCOc1ccccc1CN1CCNC(=O)C1CC(=O)NC1CCCCCCC1 (stereo not drawn)	/	/	/	-10.2	-3.9	/
CC(C)(C)c1ccc(-c2cn(-c3ccc(Br)cc3)c3[n+]2CCCS3)cc1	84.1*	5.9	100.2*	35.3	50.4*	50.7*
CC(=O)Nc1ccc(C(=O)N/N=C/c2ccccc2OCc2ccccc2)cc1	3.1	-3.2	-1.3	-14.2	-1.9	/
Cc1nc(NCc2ccco2)[nH]c(=O)c1CCC(C)C	10.6	15.6	2.9	-16.5	2.9	/
O=C(Nc1nc(-c2ccccn2)cs1)c1ccc(S(=O)(=O)N2CCCCC2)cc1	55.6*	/	55.5*	45.8	50.4*	54.3*
Cc1cccc2cc(/C=N/Nc3ccc(C(=O)O)cc3)c(Cl)nc12	8.9	/	11.1	-127.9	27.1*	48.0*
CCS(=O)(=O)Nc1cccc(C2=NN(C(=O)c3ccco3)C(c3ccco3)C2)c1 (stereo not drawn)	/	/	/	45.8	47.1*	22.1*
CCCCC(Br)C(=O)Nc1ccc(S(=O)(=O)Nc2cc(C)nc(C)n2)cc1 (stereo not drawn)	/	/	/	-11.8	-1.3	/
Cc1ccc2cccc(NS(=O)(=O)c3ccccc3)c2n1	/	/	/	-1.0	99.4*	100.4*
Cc1ccc2nsnc2c1NC(=O)c1ccc([N+](=O)[O-])o1	/	/	/	6.2	96.2*	28.3*
O=C(O)c1cc([N+](=O)[O-])ccc1N1CCCCC1	8.9	9.8	2.5	-1.7	2.3	/
O=C(Nc1cc(-c2nc3ncccc3o2)ccc1Cl)c1cccs1	/	/	/	-20.4	8.0	/
O=C(O)CSc1cc(NS(=O)(=O)c2ccc(Br)cc2)c2ccccc2c1O	/	/	/	-51.7	53.5*	-3.3
CCn1c(SCc2nc(-c3ccccc3)no2)nnc1-c1ccco1	4.7	2.6	-2.1	7.2	-3.3	/
CCCC(=O)Nc1cc(-c2nnc(OC)c3ccccc23)ccc1N1CCCCC1	-1.0	-18.4	1.3	3.4	9.0	/
O=C(Nc1nc2c(F)cccc2s1)c1ccc([N+](=O)[O-])o1	/	/	/	-47.2	40.3*	15.2
CC1=C(C(=O)Nc2ccccc2F)C(c2ccsc2)C2=C(CC(C)(C)CC2=O)N1 (stereo not drawn)	6.9	11.8	1.4	1.9	4.3	/
CC(NCC(O)COc1ccc2ccccc2c1)c1ccccc1 (stereo not drawn)	/	/	/	7.6	53.0*	8.8
Cc1ccc(C)c(Nc2cc(C)nc(-c3ccccc3O)n2)c1	/	/	/	35.1	48.3*	26.9*
CCN(CC)c1ccc(/C=N/NC(=O)CNC(=O)C2COc3ccccc3O2)c(O)c1 (stereo not drawn)	/	/	/	59.7	51.7*	48.3*
O=C(COc1ccccc1Cl)NC(=S)Nc1ccccc1N1CCCC1	/	/	/	-6.8	-4.3	/
CCN(CC)c1c([N+](=O)[O-])c(=O)n(C)c2ccccc12	3.9	-6.6	-3.2	-17.3	-0.4	/
